The results in this text go back to PubChem BioAssay.

The nature of the first assay: inhibitors of mitochondrial cytochrome c release, biochemical, purified mitochondria (AID 1603).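 Further: mouse liver mitochondria challenged with calcium chloride; signal normalized to the plate average as 100%.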 The conditions noted are these: stronger effect = lower value.
For the molecule `C[C@@H]1CC[C@H]2[C@@H](C)C(=O)O[C@@H]3OC4(C)CC[C@@H]1[C@]32OO4`, the cytochrome c release ratio was 1.15.
The same measure, in the same setting: for `CO[C@H]1[C@H](O)[C@H](O[C@H]2CC[C@]3(C)C4CC[C@]5(C)C(C6=CC(=O)OC6)CC[C@]5(O)C4CC[C@@H]3C2)O[C@@H](C)[C@@H]1O` (stereo not given in full) the value was 0.83; for `COc1ccc2c(c1)[C@]13CCCC[C@H]1[C@H](C2)N(C)CC3`, 0.98.
On the same count and under the same terms, for `CC(=O)C1=C(O)C2C3c4c[nH]c5cccc(c45)CC3C(C)(C)N2C1=O` (stereo not given) the value was 1.1.
On to `O=C1CC2OCC=C3CN4CC[C@]56c7ccccc7N1C5[C@H]2[C@H]3CC46` (stereo not given in full), for which the cytochrome c release ratio turned out to be 1.
The same measure, in the same setting: for `C=C1C2CC[C@H]3[C@]4(C)C[C@H](OC5OC(CO)C(OS(=O)(=O)O)C(OS(=O)(=O)O)C5OC(=O)CC(C)C)C[C@@H](C(=O)O)[C@H]4CC[C@]3(C2)[C@H]1O` (stereo not given in full) the value was 1.3; for `C[C@H]1O[C@@H](O[C@H]2[C@@H](O)C[C@H](O[C@H]3[C@@H](O)C[C@H](O[C@H]4CC[C@]5(C)C6CC[C@]7(C)[C@@H](C8=CC(=O)OC8)CC[C@]7(O)C6CC[C@@H]5C4)O[C@@H]3C)O[C@@H]2C)C[C@H](O)[C@@H]1O` (stereo not given in full), 1.31; for `CCC(C)C(=O)O[C@H]1[C@H](O)C2C(CN3CC(C)CCC3[C@@]2(C)O)C2C[C@]34O[C@]5(O)C(OC(=O)C(C)(O)C(C)O)CC[C@@]3(C)C5C(OC(C)=O)[C@@H](OC(C)=O)C4[C@@]21O` (stereo not given in full), 1.
Same read-out and setting: to `C/C=C(\C)C(=O)O[C@H]1C[C@@H](OC(C)=O)[C@@]2(C(=O)OC)CO[C@@H]3C2[C@]12CO[C@](O)(C(=O)OC)[C@H]2[C@](C)(C12O[C@@]1(C)[C@H]1C[C@@H]2OC2OC=C[C@@]21O)[C@@H]3O` (stereo not given in full) belongs 1.46; to `COc1ccc2c(c1OC)C(=O)O[C@H]2[C@H]1c2cc3c(cc2CCN1C)OCO3`, 1.06.

The next assay can be described thus: inhibitors of polyQ protein aggregation (AID 1604). The conditions noted are these: polyglutamine-induced protein aggregation inhibition assay; stronger effect = higher value; tested at 2.5 µM.
In the case of `C[C@@H]1CC[C@H]2[C@@H](C)C(=O)O[C@@H]3OC4(C)CC[C@@H]1[C@]32OO4`, the inhibition of aggregation came to 79.2%.
Same read-out and setting: for `CO[C@H]1[C@H](O)[C@H](O[C@H]2CC[C@]3(C)C4CC[C@]5(C)C(C6=CC(=O)OC6)CC[C@]5(O)C4CC[C@@H]3C2)O[C@@H](C)[C@@H]1O` (stereo not given in full) the value was 94.4%.
Still for that read-out and setting: for `COc1ccc2c(c1)[C@]13CCCC[C@H]1[C@H](C2)N(C)CC3` the value was 78.2%; for `CC(=O)C1=C(O)C2C3c4c[nH]c5cccc(c45)CC3C(C)(C)N2C1=O` (stereo not given), -15.2%.
The same measure, in the same setting: to `O=C1CC2OCC=C3CN4CC[C@]56c7ccccc7N1C5[C@H]2[C@H]3CC46` (stereo not given in full) belongs 70.4%; to `C=C1C2CC[C@H]3[C@]4(C)C[C@H](OC5OC(CO)C(OS(=O)(=O)O)C(OS(=O)(=O)O)C5OC(=O)CC(C)C)C[C@@H](C(=O)O)[C@H]4CC[C@]3(C2)[C@H]1O` (stereo not given in full), 74.7%; to `C[C@H]1O[C@@H](O[C@H]2[C@@H](O)C[C@H](O[C@H]3[C@@H](O)C[C@H](O[C@H]4CC[C@]5(C)C6CC[C@]7(C)[C@@H](C8=CC(=O)OC8)CC[C@]7(O)C6CC[C@@H]5C4)O[C@@H]3C)O[C@@H]2C)C[C@H](O)[C@@H]1O` (stereo not given in full), 76%.
Regarding `CCC(C)C(=O)O[C@H]1[C@H](O)C2C(CN3CC(C)CCC3[C@@]2(C)O)C2C[C@]34O[C@]5(O)C(OC(=O)C(C)(O)C(C)O)CC[C@@]3(C)C5C(OC(C)=O)[C@@H](OC(C)=O)C4[C@@]21O` (stereo not given in full), the inhibition of aggregation came to 1.96%.
With `C/C=C(\C)C(=O)O[C@H]1C[C@@H](OC(C)=O)[C@@]2(C(=O)OC)CO[C@@H]3C2[C@]12CO[C@](O)(C(=O)OC)[C@H]2[C@](C)(C12O[C@@]1(C)[C@H]1C[C@@H]2OC2OC=C[C@@]21O)[C@@H]3O` (stereo not given in full), the inhibition of aggregation stood at 72.4%.
On to `COc1ccc2c(c1OC)C(=O)O[C@H]2[C@H]1c2cc3c(cc2CCN1C)OCO3`, for which the inhibition of aggregation was 71.9%.

The nature of the next assay: enhancers of glutamate uptake in motor neurons, MN-1 cell line (AID 1612).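 Further: tested at 1 µM final; 0% = mean of DMSO vehicle wells on each plate; positive means more glutamate uptake than control and negative means less.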 The conditions noted are these: MN-1 motor neuron cells, stronger effect = higher value.
In the case of `C[C@@H]1CC[C@H]2[C@@H](C)C(=O)O[C@@H]3OC4(C)CC[C@@H]1[C@]32OO4`, the glutamate uptake change was determined as 20.6%.
The same measure, in the same setting: for `CO[C@H]1[C@H](O)[C@H](O[C@H]2CC[C@]3(C)C4CC[C@]5(C)C(C6=CC(=O)OC6)CC[C@]5(O)C4CC[C@@H]3C2)O[C@@H](C)[C@@H]1O` (stereo not given in full) the value was -17.6%; for `COc1ccc2c(c1)[C@]13CCCC[C@H]1[C@H](C2)N(C)CC3`, 6.18%.
Still for that read-out and setting: for `CC(=O)C1=C(O)C2C3c4c[nH]c5cccc(c45)CC3C(C)(C)N2C1=O` (stereo not given) the value was 28.8%; for `O=C1CC2OCC=C3CN4CC[C@]56c7ccccc7N1C5[C@H]2[C@H]3CC46` (stereo not given in full), -17.6%.
With `C=C1C2CC[C@H]3[C@]4(C)C[C@H](OC5OC(CO)C(OS(=O)(=O)O)C(OS(=O)(=O)O)C5OC(=O)CC(C)C)C[C@@H](C(=O)O)[C@H]4CC[C@]3(C2)[C@H]1O` (stereo not given in full), the glutamate uptake change was 4.94%.
Turning to `C[C@H]1O[C@@H](O[C@H]2[C@@H](O)C[C@H](O[C@H]3[C@@H](O)C[C@H](O[C@H]4CC[C@]5(C)C6CC[C@]7(C)[C@@H](C8=CC(=O)OC8)CC[C@]7(O)C6CC[C@@H]5C4)O[C@@H]3C)O[C@@H]2C)C[C@H](O)[C@@H]1O` (stereo not given in full), the glutamate uptake change is 5.63%.
Still for that read-out and setting: to `CCC(C)C(=O)O[C@H]1[C@H](O)C2C(CN3CC(C)CCC3[C@@]2(C)O)C2C[C@]34O[C@]5(O)C(OC(=O)C(C)(O)C(C)O)CC[C@@]3(C)C5C(OC(C)=O)[C@@H](OC(C)=O)C4[C@@]21O` (stereo not given in full) belongs 2.79%; to `C/C=C(\C)C(=O)O[C@H]1C[C@@H](OC(C)=O)[C@@]2(C(=O)OC)CO[C@@H]3C2[C@]12CO[C@](O)(C(=O)OC)[C@H]2[C@](C)(C12O[C@@]1(C)[C@H]1C[C@@H]2OC2OC=C[C@@]21O)[C@@H]3O` (stereo not given in full), 12.4%; to `COc1ccc2c(c1OC)C(=O)O[C@H]2[C@H]1c2cc3c(cc2CCN1C)OCO3`, 13.5%.
